Rows were chosen to be rich in hits. Some 7% of all compounds tested hit in one or more screens of this group.
ATXN viability: Viability Counterscreen for Primary qHTS for Inhibitors of ATXN expression; S2 cells (HEK-293 line with an ATXN2-luciferase reporter) viability, CellTiter-Fluor protease fluorescence, 24 h; Potency, µM (top dose mostly 56.7 µM), actives largely listed as cytotoxic; 400,000 compounds, 0.49% hits; AID 651635, 2014; note: potency is the fitted concentration of half-maximal effect; nearly all actives have a fitted effect of over 40% in size
a7 integrin act: qHTS for Activators of Integrin-Mediated Alleviation for Muscular Dystrophy | 350,000 compounds, 0.064% hits | Potency, µM (top dose mostly 38.3 µM), inactives show top-dose activation, hits mostly activators | alpha7betagal myoblasts, beta-gal FDG fluorescence, 48 h;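 note: potency is the fitted concentration of half-maximal effect; 100% = response of the positive control SU9516; nearly all actives have a fitted effect of over 60% in size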
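Alpha7betagal+/- myoblasts (passage 13) were plated 16-24 hr, then exposed to compounds (1:260 dilution of DMSO stock) for 48 hours at 37C. After MPER lysis, β-galactosidase reporter activity was read as FDG fluorescence (ex 480/em 540) after 30 minutes.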
D3 ag: qHTS of D3 Dopamine Receptor Agonist: qHTS | max activation, % | D(3) dopamine receptor (Homo sapiens), P35462 | 410,000 compounds, 0.58% hits | AID 652048, 2013 | D3R DiscoveRx beta-arrestin cells, luminescence, 90 min; in the data active = max activation above about 30%; note: 0% is about no effect
Target sequence (P35462 whole entry, looked up): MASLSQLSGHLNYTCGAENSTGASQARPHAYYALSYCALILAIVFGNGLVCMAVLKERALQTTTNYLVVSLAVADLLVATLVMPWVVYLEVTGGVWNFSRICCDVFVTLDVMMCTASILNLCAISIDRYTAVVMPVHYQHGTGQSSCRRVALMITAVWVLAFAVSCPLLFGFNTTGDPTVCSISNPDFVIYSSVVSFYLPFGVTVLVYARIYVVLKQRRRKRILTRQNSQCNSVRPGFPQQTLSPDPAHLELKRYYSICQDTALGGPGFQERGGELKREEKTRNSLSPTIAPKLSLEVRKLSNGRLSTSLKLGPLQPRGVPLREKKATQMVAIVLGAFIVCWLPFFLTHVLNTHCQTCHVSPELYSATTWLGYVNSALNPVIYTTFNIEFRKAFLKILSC
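Agonist-mode cell screen: cells plated at 1500/well and incubated overnight at 37 °C, then exposed to library compounds for 90 min at 37 °C. Detection reagent was added for 30–60 min at room temperature, and luminescence was read.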
IL-1B inflam inh: qHTS for Inhibitors of Inflammasome Signaling: IL-1-beta AlphaLISA Primary Screen; THP-1 LPS/ATP IL-1B secretion, AlphaLISA, 16 h; stronger effect = lower value; activity change, % at 57.5 µM; 360,000 compounds, 4.7% hits; in the data active = activity change below about -50%; inconclusive = mostly about -30% to -49%; note: % is set by controls: 0 for no effect and ±100 for the full control effect
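Secreted IL-1B measured by AlphaLISA bead assay after 16 h compound exposure of THP-1 cells; compounds (final up to 57.5 uM) added 1 h before LPS (250 ng/mL) and ATP (1.25 mM) stimulation; lower signal means less secretion.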
D3 antag: qHTS of D3 Dopamine Receptor Antagonist: qHTS. AID 652054, 2013. 360,000 compounds, 2.5% hits. D3R cells, DiscoveRx beta-arrestin luminescence, antagonist mode; stronger effect = lower value. max response, negative = inhibition, %. D(3) dopamine receptor (Homo sapiens), P35462; in the data active = max response below about -50%; inconclusive = no clear call, values can overlap the other calls; note: % is set by controls: 0 for no effect and ±100 for the full control effect
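Cells plated overnight at 1500 cells/well, then exposed to library compounds with dopamine controls for 90 minutes at 37 degrees C. DiscoveRx reagent added for 30–60 minutes at room temperature; luminescence read, quantitative HTS format.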
ATXN2 expr inh: Primary qHTS for Inhibitors of ATXN expression; HEK-293 ATXN2-luciferase reporter, luminescence, 24 h; Potency, µM (top dose mostly 57 µM), inactives show at the top dose activity change, negative = inhibition, usual class: inhibitors; 360,000 compounds, 0.72% hits; AID 1745845, 2022; note: potency is the fitted concentration of half-maximal effect; % is set by controls: 0 for no effect and ±100 for the full control effect; nearly all actives have a fitted effect of over 55% in size
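qHTS (up to 57 uM final) was run with 24 h compound exposure of reporter cells at 37 °C. Each well was multiplexed: SteadyGlo luminescence measured ATXN2-luciferase expression after a fluorogenic Gly-Phe-AFC viability readout (25 uM final).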
An asterisk follows results filed as active; i = inactive; ? = inconclusive; / = no result shown; ! = not active in a repeat; [ ] = another dose, or the depositor's remark. Unless noted, calls come from the whole dose curve; as a rule, active = well fitted curve in the direction sought with a large enough effect; inconclusive = small, poorly fitted or top-dose-only effect, or another doubt; inactive = no such curve, though single readings can be large; an effect the other way counts as inactive or inconclusive.

SMILES | ATXN viability | a7 integrin act | D3 ag | IL-1B inflam inh | D3 antag | ATXN2 expr inh
N#Cc1c(N2CCOCC2)nc(-c2ccco2)c2c1CCCC2 | i | -18.6% | 2.2 | -77.6* | -18.1 | 1.1%
Cc1cc(C)c(C)c(S(=O)(=O)ON2C(=O)c3ccccc3C2=O)c1C | ? | -23.9% | -7.3 | -119.4* | ? | ?
OC(COc1cccc2ccccc12)CN1CCCC1 (stereo not given) | i | -17.8% | -0.8 | -9.3 | -1.7 | -11.2%
O=C1C(=Cc2ccc(Cl)cc2)Cc2ccccc21 | i | / | -2.2 | 16.8 | 0.0 | 2.2%
COc1ccc(C(=O)NCCCN=C2NS(=O)(=O)c3ccccc32)cc1 | i | 127.4% | -24.7 | -8.7 | -75.1* | -17.5%
COc1ccccc1[C@H]1C(c2cccc(Cl)c2)=NN(c2ccccc2)[C@@H]1CO | / | -40.7% | 0.0 | -24.7 | 24.4 | ?
COc1ccc(-c2nc(Cn3c(SCc4ccc(C)cc4)nc4cccnc43)c(C)o2)cc1OC | / | / | -8.9 | / | / | /
C#CCN(C[C@@H]1[C@@H](OC(=O)NCCCCCC)[C@@H](OC(=O)NCCCCCC)Cn2c(=O)ccc(=O)n21)S(=O)(=O)c1ccc(C)cc1 | 3.98µM* | -63.9% | 1.6 | -107.4* | -23.0 | 3.55µM*
CC(CCc1ccccc1)NCc1ccncc1 (stereo not given) | i | -9.4% | 77.9* | 9.9 | 12.8 | 1.5%
COc1cccc2c1C(CO)N1C(C#N)C3CC(C(=O)O)C(C1C2)N3C (stereo not given) | i | -40.0% | -5.4 | -115.9* | -8.5 | 0.282µM*
Cc1ccc(C(=O)CN2/C(=C(\O)c3ccccc3)C(=O)c3ccccc3S2(=O)=O)c(C)c1 | i | -13.8% | -3.7 | 9.4 | -50.1* | -13.7%
Cn1c(=O)[nH]c(=O)c2c1nc1n2CCN1c1ccccc1 | i | / | 44.6* | / | / | 3.2%
Cc1nn(C(C)C(=O)NC2CCCCC2)c(=O)c2nn(-c3ccccc3)c(C)c12 (stereo not given) | i | 26.4% | -8.1 | 11.1 | 1.2 | /
COc1ccccc1C(=O)Nc1ccc(C)cc1C(=O)c1ccccc1 | i | -1.1% | -12.2 | -7.0 | 8.3 | 6.2%
CCOC(=O)c1c(C)[nH]c(C(=O)OCC(=O)Nc2ccc(Cl)cn2)c1C | i | 26.0% | -2.7 | 32.8 | 0.0 | 3.0%
CCCSc1nc2c(cnn2-c2ccccc2)c(=O)n1N | i | 9.2% | 9.0 | -63.3* | -9.0 | -8.9%
CCc1cc2cc(C(=O)Nc3ccc(F)cc3)sc2s1 | i | -3.8% | -2.1 | -5.2 | -7.7 | 19.0%
Cc1ccc(C)c(NC(=O)CSc2nccn2Cc2ccco2)c1 | i | -16.7% | -6.1 | 18.1 | 14.9 | 47.3%
COc1ccc(C[C@H]2CN3C(=NC[C@H]3C)N2CCNC(=O)c2ccc(C)c(Br)c2)cc1 | 28.2µM* | -39.6% | -47.2 | ? | -57.2* | -18.5%
CC(C)(C)c1n[nH]c(=S)n(N)c1=O | i | -14.7% | -3.9 | 2.3 | -14.7 | 6.5%
CC(C)(C)C(=O)O/N=C(\N)c1ccc(Br)cc1 | i | -0.3% | 11.8 | 6.7 | -2.6 | 5.5%
O=C(N/N=C/c1cc(Br)cs1)c1c[nH]c2ccccc12 | i | -2.7% | -17.1 | 0.0 | ? | /
CCCCNc1c(-c2cccc(-c3ccc(OC)cc3)c2)nc2cc(C)ccn12 | ? | -16.8% | 1.6 | -71.2* | 18.4 | ?
O=[N+]([O-])c1cc(S(=O)(=O)Oc2ccccc2)ccc1Cl | i | -55.1% | -17.9 | -100.5* | 8.2 | 11.2%
C/C(=N\NC(=O)c1cccc(S(=O)(=O)Nc2ccccc2Cl)c1)c1ccc(-n2ccnc2)cc1 | i | 3.9% | 9.3 | 24.0 | -52.0* | 21.5%
SMILES | ATXN viability | a7 integrin act | D3 ag | IL-1B inflam inh | D3 antag | ATXN2 expr inh
O=C(NCC(=O)N(c1cccnc1)C(C(=O)NC1CCCCC1)c1ccccc1)c1ccco1 (stereo not given) | i | 13.4% | -1.9 | 12.4 | -1.3 | 2.1%
CCOc1ccccc1C1NC(=O)NC(C)=C1C(=O)OC1CCCC1C (stereo not given) | i | 12.8% | 6.1 | -2.7 | ? | -1.8%
CC(C)c1ccc(NC(=O)[C@@H]2CCC(=O)N2C2OC(=O)c3ccccc32)cc1 (stereo not given in full) | i | 17.8% | -6.6 | 12.6 | 0.0 | 42.2%
COc1ccc(N(CC(=O)NCCC(C)C)C(=O)c2snc(C(=O)NC3CCCCC3)c2N)c(OC)c1 | i | 10µM* | -2.4 | -22.4 | -20.9 | 1.2%
Nc1nc(=S)c2[nH]cnc2[nH]1 | ? | / | 3.5 | 0.0 | 26.8 | 3.98µM*!
CCCCCCNS(=O)(=O)c1ccc(OC)c(OC)c1 | i | 21.6% | 31.8* | 12.2 | 17.1 | -17.2%
Cc1cc(-c2cc(C(=O)NCc3ccccc3)on2)nc(S(C)(=O)=O)n1 | ? | -4.1% | -30.7 | -102.7* | -64.8* | ?
NS(=O)(=O)c1ccc(NCc2ccccc2OCc2ccc(F)cc2)cc1 | i | -5.5% | 0.8 | -16.0 | -7.5 | -18.2%
COc1ccc(C)cc1NC(=O)CCN1CCN(c2ccccc2F)CC1 | i | ? | 34.2* | 6.5 | ? | -19.0%
COc1ccc(NC(=O)Cc2noc3ccc(C)cc23)cc1Cl | i | / | -20.6 | / | / | -6.7%
CCn1nc(NC(=O)c2ccco2)c2cc3cc(C)ccc3nc21 | / | 2.3% | 1.7 | -50.2* | 8.1 | 11.8%
CC(=O)Nc1ccc(NC(=O)C2Cc3c(-c4cccc(C(C)=O)c4)ccnc3O2)cc1 (stereo not given) | i | / | -10.0 | 30.4 | 0.0 | 12.3%
Cn1c(=O)c2c(ncn2CC(=O)OCC(=O)NNC(=O)c2ccc(Cl)cc2)n(C)c1=O | ? | 3.8% | -23.8 | 13.0 | -124.0* | -1.3%
CCCN1CCC(NC(=O)c2cccc(Oc3ccccc3)c2)CC1 | i | -45.8% | -7.4 | i | -23.5 | 2.0%
Cc1ccc(C(=O)C2CCN(CC(=O)N3CCN(c4ccc(F)cc4)CC3)CC2)cc1 | i | 0.8% | -29.0 | -55.5* | ? | ?
NCCCNC(=O)Cn1c(=O)c2c3c(sc2n(Cc2ccccc2)c1=O)CCCC3 | i | -43.7% | -9.1 | 3.0 | -10.2 | -15.0%
CCOC(=O)CSc1nnc(CSc2nc(N)c3c(C)c(C)sc3n2)n1-c1ccccc1 | i | 12.5% | -2.5 | -12.3 | 2.6 | 6.3%
Cc1cc(Br)ccc1OCCCCNC(C)(C)C | i | -65.0% | 1.4 | ? | -65.7* | -19.0%

High-throughput results deposited in PubChem BioAssay by National Center for Advancing Translational Sciences (NCATS).
